“And” between values parts separate entries of the source, which are not always exact repeats. Identical values can stand only once. About 83,000 compounds went through this panel and 20% of them were active in at least one assay; those are over-represented in the sample as a whole.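 A percent growth of 40 corresponds to 60% growth inhibition; 0 means no net growth; -100 means all cells died. Active threshold: below 10.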 The source made the active and inactive calls.
System: HL-60(TB) leukemia
Assay: NCI-60 one-dose screen, 48 h (100 = growth as untreated, 0 = no growth, -100 = all killed)
Details: 10 µM unless noted

Question: With `COc1ccc2c(c1)N=C(C(=O)O)/C2=C/c1sc(Nc2ccc(O)cc2)nc1O` as the compound, how does the growth read?
Answer: 85.8% (inactive)

Question: `O=C(O)c1cccc(-c2ccc(/C=N/NC(=O)c3[nH]c4ccc(Br)cc4c3-c3ccccc3)s2)c1` was tested. Which growth did it give?
Answer: 42.4% (inactive)

Question: Which growth does the source give for `CC(C)C[C@H](NC(=O)[C@@H]1CCCCCCCCCCC(=O)N[C@@H](CC(=O)N2CCC[C@@H]2C2CCCC2)C(=O)N1)B(O)O` here?
Answer: -33.3% (active)

Question: With `N=C1N=C(SCc2nc3ccccc3[nH]2)NC(=O)/C1=C/c1ccc(Cl)cc1` as the compound, how does the growth read?
Answer: 102% (inactive)

Question: For `CSc1ccc(NC(=O)c2ccc3nnn(/C(C#N)=C/c4ccccn4)c3c2)cc1`, which growth is on record?
Answer: 2.93% (active)

Question: For `CC1(C)CC[C@]2(C(=O)O)CC[C@]3(C)C(=CCC4[C@@]5(C)C[C@@H](O)[C@@H]6OC(c7cccc(F)c7)OC[C@@]6(C)C5CC[C@]43C)C2C1` (stereo not given in full), which growth is on record?
Answer: 9.5% (active)

Question: With `C/C(=N\NC(N)=S)c1ccc(Nc2nc(SC(C)C)nc(-c3ccccc3)c2C#N)cc1` as the compound, how does the growth read?
Answer: 89.9% (inactive)

Question: For `COc1cc2c3c(n(CCCN4CCOCC4)c(=O)c2cc1OC)-c1nc2c(cc1C3=O)OCO2`, which growth is on record?
Answer: 65.2% (inactive)

Question: With `COc1ccc(Cc2nn(CC(=O)N/N=C/c3ccc([N+](=O)[O-])cc3)c(=O)c3c(C)noc23)cc1` as the compound, how does the growth read?
Answer: 109% (inactive)

Question: `CCCSc1nc(NC2CC2)c(C#N)c(-c2ccc(OC)cc2)n1` was tested. Which growth did it give?
Answer: 81% (inactive)

Question: How did the growth turn out when `C=C(c1ccc(OC)c(N)c1)c1cc(C)nc2ccccc12` was run?
Answer: -22.8% (active)

Question: Which growth does the source give for `COc1ccc(NC(=O)[C@@H](N)Cc2ccccc2)cc1C(=O)Nc1cccc(C2CC(=O)c3c(cc(OC)c(OC)c3OC)O2)c1` (stereo not given in full) here?
Answer: 1.01% (active)

Question: With `O=C(CCl)Nc1ccc(C(=O)/C=C/c2cc3ccccc3nc2Cl)cc1` as the compound, how does the growth read?
Answer: -17.4% (active) and 30.5% (inactive)

Question: With `Cc1cccc(NC(=O)[C@]23CCC(C)(C)CC2C2=CCC4[C@@]5(C)C[C@@H](O)[C@H](O)[C@@](C)(CO)C5CC[C@@]4(C)[C@]2(C)CC3)c1` (stereo not given in full) as the compound, how does the growth read?
Answer: -14.4% (active)

Question: With `COc1ccc(-c2nc3ccc(-c4nnc(SCc5ccccc5)o4)cc3[nH]2)cc1OC` as the compound, how does the growth read?
Answer: 78.4% (inactive)

Question: Which growth does the source give for `NS(=O)(=O)c1ccc(N=Nc2c(O)n(CC(=O)Nc3ccccc3Br)c3ccccc23)cc1` here?
Answer: 76.6% (inactive)

Question: With `CS(=O)(=O)Nc1cccc(-n2c(COc3ccc(OC(F)(F)F)cc3)nc3ccccc32)c1` as the compound, how does the growth read?
Answer: 111% (inactive) and 95.1% (inactive)

Question: Which growth does the source give for `O=C1Nc2ccccc2/C1=C/C(=O)c1cc2ccccc2oc1=O` here?
Answer: 102% (inactive)

Question: For `O=C(N=Nc1c(O)[nH]c2ccc(Br)cc12)c1ccc2nc(-c3ccc(Cl)cc3)[nH]c2c1`, which growth is on record?
Answer: 20.9% (inactive)

Question: Which growth does the source give for `Cc1ccc(Cl)cc1NC(=O)Nc1nc2ccc([N+](=O)[O-])cc2s1` here?
Answer: 1.69% (active)

Question: `COc1ccc(NC(=O)CSc2nnc(-c3ccc(-c4nc5ccccc5[nH]4)cc3)o2)cc1` was tested. Which growth did it give?
Answer: 43.5% (inactive)

Question: Which growth does the source give for `S=c1c2ccccc2nc2n1CCc1c-2[nH]c2ccccc12` here?
Answer: 98% (inactive)

Question: `CCc1ccccc1NC(=O)N/C(N)=N/c1nc2ccccc2s1` was tested. Which growth did it give?
Answer: -27.2% (active)

Question: Which growth does the source give for `CCCn1c(=O)c2[nH]c(-c3ccc(OCc4nc5ccccc5[nH]4)cc3)nc2n(CCC)c1=O` here?
Answer: 85.3% (inactive)

Question: How did the growth turn out when `CCc1ccc(SC2c3cc(OC)ccc3Oc3nc(N)c(C#N)c(N)c32)cc1` (stereo not given) was run?
Answer: -77.8% (active)

Question: `Fc1ccccc1CNc1nc(SCCN2CCOCC2)nc2c1cnn2CC(Cl)c1ccc(Br)cc1` (stereo not given) was tested. Which growth did it give?
Answer: -22.8% (active)

Question: Which growth does the source give for `CN1C(=O)N(C)C2SC(N/N=C/c3ccccc3F)=NC21` (stereo not given) here?
Answer: 1.5% (active)

Question: For `Cc1ccc(O)cc1Nc1nc(SCCN2CCOCC2)nc2c1cnn2CC(Cl)c1ccc(Br)cc1` (stereo not given), which growth is on record?
Answer: -49.7% (active)

Question: Which growth does the source give for `C#CCOc1ccc(/C=N/Nc2nc(-c3cc4cc(OC)ccc4oc3=O)cs2)cc1OC` here?
Answer: 76.1% (inactive)

Question: `CCOc1ccc(/C=N/NC(=O)Cn2nc(Cc3ccccc3)c3onc(C)c3c2=O)cc1` was tested. Which growth did it give?
Answer: 89.7% (inactive)

Question: Which growth does the source give for `O=C1Nc2cc(Cl)ccc2/C1=C/c1cccc(OCc2ccccc2)c1` here?
Answer: -25.3% (active)

Question: How did the growth turn out when `CN(CCSSCCN1CCOCC1)C(=O)Oc1cc2c(c3ccccc13)[C@H](CCl)CN2C(=O)c1cc2cc(OCCCN3CCC3)ccc2[nH]1` was run?
Answer: -45.8% (active)

Question: For `COc1cc2oc(-c3cccc(C(=O)Nc4ccc(Cl)cc4)c3)cc(=O)c2c(OCCNC(=O)[C@@H](N)CCC(=O)O)c1OC`, which growth is on record?
Answer: 81.6% (inactive)

Question: For `Cc1cc(=O)oc2cc(OCCCCOc3ccc(/C=C/C(=O)Nc4ccccc4N)cc3)ccc12`, which growth is on record?
Answer: 0.47% (active)

Question: How did the growth turn out when `CC(=O)c1cc(C(=O)N2c3ccccc3Sc3ccccc32)n2ccc(C)cc12` was run?
Answer: 33.3% (inactive)

Question: How did the growth turn out when `Nc1nc(-c2ccccc2)cc(-c2cc3ccccc3nc2Cl)n1` was run?
Answer: 51.6% (inactive)

Question: With `O=C(CSc1nnc(-c2c[nH]c3ccccc23)n1-c1ccccc1)Nc1ccc(C(=O)/C=C/c2ccc(Cl)cc2)cc1` as the compound, how does the growth read?
Answer: 66.8% (inactive)

Question: With `COc1ccc(-n2c(NC(=O)N3CCN(C)CC3)c(C#N)c3ccccc32)cc1` as the compound, how does the growth read?
Answer: 74.2% (inactive)

Question: For `O=C(O)c1cccc(-c2ccc(/C=N/NC(=O)c3[nH]c4ccc(Br)cc4c3-c3ccccc3)o2)c1`, which growth is on record?
Answer: 88.5% (inactive)

Question: Which growth does the source give for `O=c1[nH]c2ccccc2cc1CSc1ccc(Nc2nccc(-c3ccc(Cl)cc3)n2)cc1` here?
Answer: 74.8% (inactive)
